# Assay results taken from PMC7862700, “An all-to-all approach to the identification of sequence-specific readers for epigenetic DNA modifications on cytosine”.
# Experiments:
# Experiment in all cases: DAPPL (digital affinity profiling via proximity ligation, sequencing); 10 mM Tris-HCl pH 7.5, 50 mM NaCl, 1 mM DTT, 4% glycerol, room temperature, 30 min; GST-TFs on glutathione beads, 16-mer random dsDNA library, 0.1% formaldehyde crosslink after washing; high values mean tight binding
# Conditions in all cases: protein: recombinant; tags: N-terminal GST; dsDNA, one strand shown
# ERF = target: T1, ERF (Homo sapiens, UniProt P50548 1-548)
# T1 sequence: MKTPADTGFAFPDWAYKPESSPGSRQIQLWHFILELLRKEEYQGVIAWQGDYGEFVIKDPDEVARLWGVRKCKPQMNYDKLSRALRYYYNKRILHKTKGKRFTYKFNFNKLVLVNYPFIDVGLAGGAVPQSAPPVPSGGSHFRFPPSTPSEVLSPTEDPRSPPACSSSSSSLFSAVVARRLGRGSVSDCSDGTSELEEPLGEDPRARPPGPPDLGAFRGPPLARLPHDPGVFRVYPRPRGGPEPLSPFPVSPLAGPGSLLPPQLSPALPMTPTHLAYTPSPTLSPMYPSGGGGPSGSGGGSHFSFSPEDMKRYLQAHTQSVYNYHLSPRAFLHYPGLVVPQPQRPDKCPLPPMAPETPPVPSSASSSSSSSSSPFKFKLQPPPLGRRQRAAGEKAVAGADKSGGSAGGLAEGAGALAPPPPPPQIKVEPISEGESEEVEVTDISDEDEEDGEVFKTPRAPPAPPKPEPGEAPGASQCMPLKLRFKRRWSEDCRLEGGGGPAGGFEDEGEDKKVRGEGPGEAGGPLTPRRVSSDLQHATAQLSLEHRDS
# In short: (§1)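 After expression in yeast as GST fusions, human transcription factors were bound to glutathione beads, DNA-barcoded and mixed with a tag-only sample. The pools were incubated with 200 nmole of a 16-mer random double-stranded DNA library in Tris/NaCl/DTT/glycerol buffer (30 min, room temperature), washed and crosslinked with 0.1% formaldehyde. Proximity ligation with BsaI/T4 ligase ran for 1 h at 37 °C, before PCR amplification and sequencing on an Illumina NextSeq500. Binding signal is a hexamer's read frequency for a factor divided by its frequency for the tag-only sample.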
# ETV3L = target: T2, ETV3L (Homo sapiens, UniProt Q6ZN32 1-361)
# T2 sequence: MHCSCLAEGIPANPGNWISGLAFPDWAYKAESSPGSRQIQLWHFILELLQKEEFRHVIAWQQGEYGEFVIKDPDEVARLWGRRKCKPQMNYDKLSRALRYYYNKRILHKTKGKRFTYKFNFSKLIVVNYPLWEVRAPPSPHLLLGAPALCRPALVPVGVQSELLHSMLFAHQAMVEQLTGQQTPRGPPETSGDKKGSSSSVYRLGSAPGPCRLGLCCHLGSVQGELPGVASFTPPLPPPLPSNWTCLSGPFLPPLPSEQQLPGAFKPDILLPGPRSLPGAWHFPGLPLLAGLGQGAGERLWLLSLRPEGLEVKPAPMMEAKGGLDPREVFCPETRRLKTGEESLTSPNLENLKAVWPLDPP
# In short: as §1
# ETS2 = target: T3, ETS2 (Homo sapiens, UniProt P15036 1-469)
# T3 sequence: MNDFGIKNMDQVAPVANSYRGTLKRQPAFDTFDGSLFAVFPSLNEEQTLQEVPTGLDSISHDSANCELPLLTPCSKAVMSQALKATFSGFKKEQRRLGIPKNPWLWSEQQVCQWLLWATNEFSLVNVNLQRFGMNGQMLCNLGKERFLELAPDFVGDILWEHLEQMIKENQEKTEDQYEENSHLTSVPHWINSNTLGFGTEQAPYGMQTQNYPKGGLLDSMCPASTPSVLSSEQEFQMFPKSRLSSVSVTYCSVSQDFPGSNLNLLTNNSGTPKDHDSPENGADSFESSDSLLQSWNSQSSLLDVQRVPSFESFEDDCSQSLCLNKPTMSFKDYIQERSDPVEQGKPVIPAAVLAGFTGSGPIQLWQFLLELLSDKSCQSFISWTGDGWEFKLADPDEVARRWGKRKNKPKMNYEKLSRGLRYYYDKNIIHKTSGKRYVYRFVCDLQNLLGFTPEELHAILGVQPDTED
# In short: as §1
# SPDEF = target: T4, SPDEF (Homo sapiens, UniProt O95238 1-335)
# T4 sequence: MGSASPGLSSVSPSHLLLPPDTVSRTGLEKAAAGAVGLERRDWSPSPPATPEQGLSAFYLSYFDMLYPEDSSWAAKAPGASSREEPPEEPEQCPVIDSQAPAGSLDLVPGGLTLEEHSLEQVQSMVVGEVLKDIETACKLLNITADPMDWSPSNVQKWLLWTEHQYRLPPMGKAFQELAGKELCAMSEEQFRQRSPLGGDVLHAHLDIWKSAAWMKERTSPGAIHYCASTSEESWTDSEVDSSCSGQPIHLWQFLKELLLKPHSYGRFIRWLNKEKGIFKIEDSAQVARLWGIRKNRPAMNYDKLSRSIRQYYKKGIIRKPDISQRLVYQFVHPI
# In short: as §1
# ETV7 = target: T5, ETV7 (Homo sapiens, UniProt Q9Y603 1-341)
# T5 sequence: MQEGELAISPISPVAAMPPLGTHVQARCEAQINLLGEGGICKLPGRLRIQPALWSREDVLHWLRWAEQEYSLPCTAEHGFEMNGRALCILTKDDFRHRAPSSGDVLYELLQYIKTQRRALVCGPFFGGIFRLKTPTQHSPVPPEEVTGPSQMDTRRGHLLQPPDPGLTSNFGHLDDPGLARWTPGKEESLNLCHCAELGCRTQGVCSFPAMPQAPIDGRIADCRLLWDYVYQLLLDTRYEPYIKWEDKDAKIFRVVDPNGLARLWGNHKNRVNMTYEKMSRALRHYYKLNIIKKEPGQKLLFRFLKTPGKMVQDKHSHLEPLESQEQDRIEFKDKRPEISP
# In short: as §1
# ELF5 = target: T6, ELF5 (Homo sapiens, UniProt Q9UKW6-2 1-255)
# T6 sequence: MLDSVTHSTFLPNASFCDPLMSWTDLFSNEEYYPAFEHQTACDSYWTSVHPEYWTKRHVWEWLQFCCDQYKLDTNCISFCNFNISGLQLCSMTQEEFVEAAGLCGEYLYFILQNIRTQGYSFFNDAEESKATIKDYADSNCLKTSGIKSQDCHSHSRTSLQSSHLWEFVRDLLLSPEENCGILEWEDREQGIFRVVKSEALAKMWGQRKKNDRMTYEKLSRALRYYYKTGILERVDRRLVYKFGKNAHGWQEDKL
# In short: as §1
# ETV3 = target: T7, ETV3 (Homo sapiens, UniProt P41162-2 1-143)
# T7 sequence: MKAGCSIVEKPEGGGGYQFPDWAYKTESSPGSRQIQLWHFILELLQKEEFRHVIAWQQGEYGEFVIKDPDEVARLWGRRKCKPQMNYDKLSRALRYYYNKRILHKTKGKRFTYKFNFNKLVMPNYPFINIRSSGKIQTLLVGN
# In short: as §1
# ETV6 = ETV6 (Homo sapiens, UniProt P41212 1-452)
# Chain of ETV6 (P41212 whole entry): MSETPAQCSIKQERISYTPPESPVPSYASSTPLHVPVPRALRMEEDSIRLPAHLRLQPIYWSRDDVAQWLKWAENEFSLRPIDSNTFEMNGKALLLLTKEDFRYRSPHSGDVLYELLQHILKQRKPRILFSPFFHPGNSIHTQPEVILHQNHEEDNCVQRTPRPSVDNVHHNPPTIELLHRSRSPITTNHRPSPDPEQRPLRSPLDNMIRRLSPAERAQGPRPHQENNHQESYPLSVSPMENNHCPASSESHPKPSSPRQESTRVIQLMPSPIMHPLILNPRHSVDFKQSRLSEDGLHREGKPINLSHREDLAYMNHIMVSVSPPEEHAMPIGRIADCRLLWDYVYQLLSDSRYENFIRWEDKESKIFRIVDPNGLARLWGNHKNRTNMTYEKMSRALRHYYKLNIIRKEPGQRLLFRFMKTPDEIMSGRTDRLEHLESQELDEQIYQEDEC
# In short: as §1
Sequence,binding signal (ERF),binding signal (ETV3L),binding signal (ETS2),binding signal (SPDEF),binding signal (ETV7),binding signal (ELF5),binding signal (ETV3),binding signal (ETV6)
TAGCTC,"1.04 fold enrichment (6-mer frequency, TF over GST control)","1.14 fold enrichment (6-mer frequency, TF over GST control)","1.21 fold enrichment (6-mer frequency, TF over GST control)","1.24 fold enrichment (6-mer frequency, TF over GST control)","1.24 fold enrichment (6-mer frequency, TF over GST control)","1.1 fold enrichment (6-mer frequency, TF over GST control)","1.17 fold enrichment (6-mer frequency, TF over GST control)","1.14 fold enrichment (6-mer frequency, TF over GST control)"
TCACGT,"1.28 fold enrichment (6-mer frequency, TF over GST control)","1.22 fold enrichment (6-mer frequency, TF over GST control)","1.2 fold enrichment (6-mer frequency, TF over GST control)","1.15 fold enrichment (6-mer frequency, TF over GST control)","1.22 fold enrichment (6-mer frequency, TF over GST control)","1.19 fold enrichment (6-mer frequency, TF over GST control)","1.19 fold enrichment (6-mer frequency, TF over GST control)","1.24 fold enrichment (6-mer frequency, TF over GST control)"
AACTCT,"1.33 fold enrichment (6-mer frequency, TF over GST control)","1.27 fold enrichment (6-mer frequency, TF over GST control)","1.32 fold enrichment (6-mer frequency, TF over GST control)","1.35 fold enrichment (6-mer frequency, TF over GST control)","1.24 fold enrichment (6-mer frequency, TF over GST control)","1.35 fold enrichment (6-mer frequency, TF over GST control)","1.34 fold enrichment (6-mer frequency, TF over GST control)","1.33 fold enrichment (6-mer frequency, TF over GST control)"
TGCTCT,"1.35 fold enrichment (6-mer frequency, TF over GST control)","1.37 fold enrichment (6-mer frequency, TF over GST control)","1.4 fold enrichment (6-mer frequency, TF over GST control)","1.17 fold enrichment (6-mer frequency, TF over GST control)","1.24 fold enrichment (6-mer frequency, TF over GST control)","1.27 fold enrichment (6-mer frequency, TF over GST control)","1.29 fold enrichment (6-mer frequency, TF over GST control)","1.31 fold enrichment (6-mer frequency, TF over GST control)"
ACTACC,"1.72 fold enrichment (6-mer frequency, TF over GST control)","1.6 fold enrichment (6-mer frequency, TF over GST control)","1.7 fold enrichment (6-mer frequency, TF over GST control)","1.61 fold enrichment (6-mer frequency, TF over GST control)","1.55 fold enrichment (6-mer frequency, TF over GST control)","1.76 fold enrichment (6-mer frequency, TF over GST control)","1.7 fold enrichment (6-mer frequency, TF over GST control)","1.74 fold enrichment (6-mer frequency, TF over GST control)"
TTAACG,"1.15 fold enrichment (6-mer frequency, TF over GST control)","1.17 fold enrichment (6-mer frequency, TF over GST control)","1.23 fold enrichment (6-mer frequency, TF over GST control)","1.23 fold enrichment (6-mer frequency, TF over GST control)","1.13 fold enrichment (6-mer frequency, TF over GST control)","1.14 fold enrichment (6-mer frequency, TF over GST control)","1.16 fold enrichment (6-mer frequency, TF over GST control)","1.17 fold enrichment (6-mer frequency, TF over GST control)"
CACAAG,"1.13 fold enrichment (6-mer frequency, TF over GST control)","1.16 fold enrichment (6-mer frequency, TF over GST control)","1.22 fold enrichment (6-mer frequency, TF over GST control)","1.07 fold enrichment (6-mer frequency, TF over GST control)","1.05 fold enrichment (6-mer frequency, TF over GST control)","1.11 fold enrichment (6-mer frequency, TF over GST control)","1.16 fold enrichment (6-mer frequency, TF over GST control)","1.14 fold enrichment (6-mer frequency, TF over GST control)"
TTACCT,"1.22 fold enrichment (6-mer frequency, TF over GST control)","1.22 fold enrichment (6-mer frequency, TF over GST control)","1.32 fold enrichment (6-mer frequency, TF over GST control)","1.18 fold enrichment (6-mer frequency, TF over GST control)","1.36 fold enrichment (6-mer frequency, TF over GST control)","1.28 fold enrichment (6-mer frequency, TF over GST control)","1.17 fold enrichment (6-mer frequency, TF over GST control)","1.23 fold enrichment (6-mer frequency, TF over GST control)"
